Values joined by “and” are separate entries in the source; they are usually repeats but may differ in a detail not shown here. Identical values can stand only once. About 5,100 (32%) of roughly 16,000 compounds were called active. About 25% were inconclusive and are not listed. This is one part of the list. A number with no mark means an inactive call. Calls follow the shape of the dose curve; as a rule, active = well fitted curve in the direction sought with a large enough effect; inconclusive = small, poorly fitted or top-dose-only effect, or effect the other way; inactive = no such curve, though single readings can be large or run the other way.
What follows are compounds tested against Cytochrome P450 3A4 (Homo sapiens) (UniProt P08684) (assay: Cytochrome panel assay with activity outcomes). Conditions: recombinant CYP, pro-luciferin dealkylation, luminescence, p450-cyp3a4; series mostly up to 57.1 µM; activity, negative = inhibition: at the top concentration.
% is scaled to controls: 0 for no effect and ±100 for the full control effect.

Chain of Cytochrome P450 3A4 (Homo sapiens) (P08684 whole entry, looked up): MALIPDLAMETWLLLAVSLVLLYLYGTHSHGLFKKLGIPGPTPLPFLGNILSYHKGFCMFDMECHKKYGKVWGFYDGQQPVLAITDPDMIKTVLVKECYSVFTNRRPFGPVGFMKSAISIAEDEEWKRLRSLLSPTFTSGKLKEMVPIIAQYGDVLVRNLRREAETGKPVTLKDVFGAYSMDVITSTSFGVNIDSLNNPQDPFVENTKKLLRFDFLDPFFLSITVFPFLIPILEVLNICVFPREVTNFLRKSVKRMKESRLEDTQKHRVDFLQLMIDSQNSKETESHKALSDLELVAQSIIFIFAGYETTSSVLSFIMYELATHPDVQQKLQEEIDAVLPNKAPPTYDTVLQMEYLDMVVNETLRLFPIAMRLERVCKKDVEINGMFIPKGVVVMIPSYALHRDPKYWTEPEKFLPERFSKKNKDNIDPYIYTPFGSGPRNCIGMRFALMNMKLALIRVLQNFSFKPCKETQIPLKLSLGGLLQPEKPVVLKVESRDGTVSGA

Row | SMILES | activity, negative = inhibition | AC50
1 | COc1cccc(-c2cncnc2NCc2cccs2)c1 |  | 1580 nM (active)
2 | N#Cc1cccc(-c2nc(NCCN3CCOCC3)c3ccccc3n2)c1 |  | 12600 nM (active)
3 | CC(NC(=O)CCSc1nc(-c2ccco2)cc(C(F)(F)F)n1)c1ccccc1 (stereo not drawn) |  | 20000 nM (active)
4 | COc1cccc(-c2nc(NCCN3CCOCC3)c3ccccc3n2)c1 |  | 12600 nM (active)
5 | Cn1c(=S)c2[nH]c(SCCCc3ccccc3)nc2n(C)c1=O | -26.2% [at 11.4 µM] | 
6 | Cc1ccc(-n2cnc(=O)c3cccnc32)cc1 | -3.53% [at 2.29 µM] | 
7 | C[C@@H](C(=O)Nc1ccc2ccccc2c1)[C@H]1C[C@]1(C)[C@H](NP(=O)(c1ccccc1)c1ccccc1)c1ccccc1 |  | 2000 nM (active)
8 | C[C@@H](C(=O)Cc1ccc2ccccc2c1)[C@@H]1C[C@@]1(C)[C@@H](NP(=O)(c1ccccc1)c1ccccc1)c1ccccc1 |  | 1000 nM (active)
9 | CN(C)C(=O)c1ccc(-c2cc(Nc3ccccc3)ncn2)cc1 | 11.3% | 
10 | COc1cccc(-c2cncnc2NCc2cnc(C)cn2)c1 |  | 1580 nM (active)
11 | N[C@](CC1c2ccccc2Oc2ccccc21)(C(=O)O)[C@@H]1C[C@@H]1C(=O)O | -17.2% | 
12 | CCC#CCOCC(=O)Nc1ccccc1 | 19.9% | 
13 | O=C1[C@H]2[C@H]3[C@H](O)[C@H](O)C/C(=N/OC[C@@H](O)COCc4ccco4)[C@@H]3CC[C@@H]2C(=O)N1Cc1ccc2c(c1)OCO2 |  | 3160 nM (active)
14 | CC(NC(=O)CCSc1nc(-c2ccc3c(c2)OCO3)cc(C(F)(F)F)n1)c1ccccc1 (stereo not drawn) |  | 39.8 nM (active)
15 | O=C1[C@H]2[C@H]3[C@H](O)[C@H](O)C/C(=N/OC[C@@H](O)COCc4ccco4)[C@H]3CC[C@@H]2C(=O)N1Cc1ccc2c(c1)OCO2 |  | 3160 nM (active)
16 | COc1ccc2cc(C(=O)Nc3ccc(F)cc3)sc(=O)c2c1OC | -4.97% [at 2.29 µM] | 
17 | COc1cccc(-c2cncnc2NCc2ccccc2)c1 |  | 316 nM (active)
18 | CCN1C(=O)[C@H]2[C@H]3[C@H](O)[C@H](O)C/C(=N/OC[C@@H](O)COCc4ccco4)[C@@H]3CC[C@@H]2C1=O | -23.4% [at 11.4 µM] and -18.4% [at 11.4 µM] | 
19 | CCC(C(=O)NC(C)(C)C)N(C(=O)Cn1nnc(-c2cccs2)n1)c1cnc2ccccc2c1 (stereo not drawn) |  | 2000 nM (active)
20 | COc1ccc(Cc2c(N)nc(N)nc2N)cc1 | 6.23% | 
21 | O=C1[C@H]2[C@H]3[C@H](O)[C@H](O)C/C(=N/OC[C@@H](O)COCc4ccco4)[C@@H]3CC[C@@H]2C(=O)N1Cc1ccccc1 |  | 3160 nM (active)
22 | Cc1nc(S(=O)(=O)c2cccc(Cl)c2)nc2c1CCC2 | 18.2% [at 2.29 µM] | 
23 | CC(C)=CCNc1ncnc2nc[nH]c12 | -14.9% [at 11.4 µM] | 
24 | c1ccc(CCNc2ccccn2)nc1 | -14.6% [at 11.4 µM] | 
25 | CS(=O)(=O)Nc1cccc(-c2nc(NCCN3CCOCC3)c3ccccc3n2)c1 |  | 15800 nM (active)
26 | Cc1c(N(C)C)c(=O)n(-c2ccccc2)n1C | -12.7% [at 25.6 µM] | 
27 | C[C@@H](C(=O)Nc1ccc2ccccc2c1)[C@@H]1C[C@@]1(C)[C@@H](N)c1ccccc1 |  | 7940 nM (active)

Row | SMILES | activity, negative = inhibition | AC50
28 | c1cncc(-c2nc(NCCN3CCOCC3)c3ccccc3n2)c1 |  | 7940 nM (active)
29 | COc1cccc(-c2cncnc2NCc2cccnc2)c1 |  | 1260 nM (active)
30 | C[C@@H](C(=O)Nc1ccc2ccccc2c1)[C@H]1C[C@]1(C)[C@H](NC(=O)Oc1ccc(F)cc1)c1ccccc1 |  | 794 nM (active)
31 | CCCCOC(=O)Nc1nc2ccccc2s1 | 0.331% [at 11.4 µM] | 
32 | C=C[C@@]1(C)CC(=O)[C@@]2(O)[C@@]3(C)[C@@H](O)CCC(C)(C)[C@@H]3[C@H](OC(=O)CCN(C)C)[C@H](OC(C)=O)[C@@]2(C)O1 |  | 2510 nM (active)
33 | COC(=O)N[C@H](c1ccccc1)[C@@]1(C)C[C@@H]1[C@@H](C)C(=O)Nc1ccc2ccccc2c1 |  | 200 nM (active)
34 | Cc1ccc(NC(=O)CSc2nnc(-c3ccncc3)o2)cc1 | -3.56% [at 2.29 µM] | 
35 | CCCc1ccc(C2C3=C(CC(C)(C)CC3=O)NC3=C2C(=O)c2ccccc23)cc1 (stereo not drawn) |  | 2820 nM (active)
36 | Cn1ncc(Cl)c1C(=O)Nc1cccnc1 | -16% | 
37 | O[C@@H](COc1cccc2ccccc12)CN1CCOCC1 | -6.73% [at 11.4 µM] | 
38 | COc1cccc(-c2cncnc2NCc2cccc(C)c2)c1 |  | 398 nM (active)
39 | CCN(CC)c1ccc2cc(C(C)=O)c(=O)oc2c1 | -19.1% | 
40 | COC(=O)C/C=C\[C@@H](C)[C@@H](/C=N\O[C@@H](C)c1cc(-c2c(C)cc(C)cc2C)no1)OC | -76.7% [at 11.4 µM] | 
41 | COc1ccc(-c2nc3cnc(N(C)C)nc3n(CCc3ccccc3)c2=O)cc1 | -16.1% | 
42 | N[C@@H](C(=O)O)[C@H](CC(=O)O)c1ccc(Cl)cc1 | -10.4% | 
43 | COc1ccc(C(=O)/C=C2/c3ccccc3CC(C)(C)N2C)cc1 |  | 7080 nM (active)
44 | CC(=O)N[C@@H](c1ccccc1)[C@]1(C)C[C@H]1[C@@H](C)C(=O)Nc1ccc2ccccc2c1 |  | 7940 nM (active)
45 | Cc1cnc(CNc2ncncc2-c2cccc(C#N)c2)cn1 |  | 2000 nM (active)
46 | CCc1ccc2c(c1)cc(CN(C(=S)Nc1cccc(C)c1)C1CC1)c1nnnn12 |  | 2240 nM (active)
47 | O=C(c1cc(C(F)(F)F)cc(C(F)(F)F)c1)N1CCC2(CC1)CCN(c1ncccn1)CC2 | -9.89% | 
48 | CS(=O)(=O)Nc1cccc(-c2nc(N3CCOCC3)c3ccccc3n2)c1 |  | 1580 nM (active)
49 | CC(=O)N[C@H](c1ccccc1)[C@@]1(C)C[C@@H]1[C@@H](C)C(=O)Nc1ccc2ccccc2c1 |  | 7940 nM (active)
50 | CCCCSC(=S)N(C)C1CCS(=O)(=O)C1 (stereo not drawn) | -9.97% | 
51 | O=C(NN1C(=O)c2ccccc2C1=O)C1CCCCC1 |  | inactive
52 | Cc1ccc(C(=O)NNC(=O)C2CCCN(c3ncccn3)C2)cc1 (stereo not drawn) | -25.4% | 
53 | O=C(Nc1ccccc1Cl)c1ccn[nH]1 | 11.2% | 

From PubChem BioAssay AID1851 (National Center for Advancing Translational Sciences (NCATS), 2009)
